From PubChem
GRK2 inh = compounds blocking aptamer binding on GRK2 – biochemical, human GRK2, bead flow cytometry, HTS, primary screen. Beta-adrenergic receptor kinase 1 (Homo sapiens), P25098. FAM-aptamer displacement from GRK2. inhibition of aptamer binding, % at 10 µM. 0.59% of 330,000 active;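 active means inhibition of aptamer binding above 40%, roughly 3 SD of noise, on plates passing a quality check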;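 further: median bead fluorescence of bound FAM aptamer so fluorescent compounds give negative values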
Neddylation inh = inhibitors of cullin neddylation, primary screen, biochemical, TR-FRET, uHTS, NAE and Ubc12; NEDD8-conjugating enzyme Ubc12 (Homo sapiens) + NEDD8-activating enzyme E1 regulatory …; 0.58% of 360,000 active; AID 651699, 2012; inhibition, % at 25 µM; in the data active means inhibition above about 36%
HDAC3 inhib = HDAC3 deacetylase inhibitors, primary screen, biochemical, fluorescence, cell-free homogeneous; Histone deacetylase 3 (Homo sapiens), O15379; recombinant HDAC3, fluorogenic peptide/trypsin coupled; inhibition, % at 8.3 µM; 0.15% of 320,000 active; in the data active means inhibition above about 26%, passing the limit was not always enough; inconclusive means no clear call, values can overlap the other calls
Target sequence (O15379 whole entry, looked up): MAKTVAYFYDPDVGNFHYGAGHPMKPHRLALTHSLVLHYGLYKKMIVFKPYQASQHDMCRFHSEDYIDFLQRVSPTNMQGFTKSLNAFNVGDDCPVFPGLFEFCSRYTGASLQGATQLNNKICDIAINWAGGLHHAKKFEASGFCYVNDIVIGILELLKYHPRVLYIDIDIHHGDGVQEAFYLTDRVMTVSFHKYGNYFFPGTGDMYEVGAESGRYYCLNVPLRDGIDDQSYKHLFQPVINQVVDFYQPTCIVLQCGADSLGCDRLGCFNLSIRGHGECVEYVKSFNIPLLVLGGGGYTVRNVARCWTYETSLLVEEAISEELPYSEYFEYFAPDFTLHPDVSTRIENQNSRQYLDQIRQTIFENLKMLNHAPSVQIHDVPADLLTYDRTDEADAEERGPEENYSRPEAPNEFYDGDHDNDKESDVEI
H9c2 protect = cardioprotection against H2O2-induced cell death, primary screen, uHTS, H9c2 cells, ATPLite luminescence | H9c2 cardiomyocytes, H2O2 injury protection, 2 h | protection from H2O2 cell death, % at 20 µM | 0.63% of 360,000 active;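 active means compounds giving at least 50% protection of heart cells from peroxide-induced death in the single-dose screen, raw or plate-pattern-corrected value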;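 further: 0% = DMSO wells with peroxide and 100% = DMSO wells without peroxide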
Active calls of the source: *; ? = inconclusive; / = no result given. Most compounds without a hit are left out; they make up all but 1.8% or so of the library.

SMILES	GRK2 inh	Neddylation inh	HDAC3 inhib	H9c2 protect
Cc1ccc(C(=O)NN2CCOCC2)cc1[N+](=O)[O-]	0	-10	/	2
CNC(=O)COC(=O)COc1ccc2c(C)cc(=O)oc2c1	4	25	-11	29
O=C(NC1CCCCC1)N1CCCc2ccccc21	2	-2	-5	8
c1ccc(CSC2=NNC(c3ccccn3)S2)cc1 (stereo not drawn)	0	38*	-5	46
COc1cc(-c2nnc3sc(-c4ccco4)nn23)cc(OC)c1OC	0	11	7	12
O=C(c1cccc(Br)c1)N1CCN(c2ccc(N3CCOCC3)nn2)CC1	5	50*	0	2
C[C@H](NC(=O)c1nc[nH]c1C(=O)N[C@@H](Cc1ccccc1)C(=O)OCc1ccccc1)C(=O)OC(C)(C)C	0	-21	31*	-6
CC(C)CCn1c(O)c(N=NC(=O)Cn2ccc(C(F)(F)F)n2)c2ccccc21	0	0	-1	0
Cc1ccc(NC(=O)CCC(=O)N/N=C/c2cc([N+](=O)[O-])ccc2O)cc1	1	-23	-1	64*
C=CCn1cnc2c(c1=O)c1nc3ccccc3nc1n2/N=C/c1cccc(OC)c1OC	0	11	5	74*
NS(=O)(=O)c1ccc(NC(=O)c2cccc(N3C(=O)c4ccccc4C3=O)c2)cc1	5	-26	2	-13
COc1ccccc1/C=C1\SC(=S)N(CCC(=O)NNC(=O)c2ccccc2O)C1=O	2	-11	5	60*
Cc1ccccc1NC(=O)CSc1ccc(-c2ccccn2)nn1	0	-5	5	2
COc1ccc(OCC(=O)NC(=S)Nc2ccccc2F)cc1	1	2	8	-3
Cc1ccc2ccc(C(Nc3cccc(C(F)(F)F)c3)c3cccnc3)c(O)c2n1 (stereo not drawn)	2	48*	14	84*
COc1cccc(C(C(=O)NC2CCCC2)N(C(=O)c2csnn2)C2CC2)c1 (stereo not drawn)	1	9	5	-1
Cc1ccccc1CS(=O)(=O)c1nnc([C@H](CC(C)C)NC(=O)OC(C)(C)C)o1	0	0	38*	-16
O=c1c2c3nc4ccccc4nc3n(CC3CCCO3)c2ncn1CCc1ccccc1 (stereo not drawn)	2	51*	-5	39
Cc1cc(C)cc(OCC(=O)NNC(=S)NC(=O)C2CC2)c1	0	8	-5	23
O=C(COC(=O)c1cc(-c2cccnc2)nc2ccccc12)Nc1ccc(F)cc1F	0	-13	6	71*
CCN(CC)C(=O)[C@H]1C[C@H](CC(=O)NCc2ccco2)C(=O)N2CCc3c([nH]c4cc(CCC(=O)N(C)C)ccc34)[C@]12C	51*	-2	/	6
N#CCCSc1ccccc1NC(=O)c1cc(=O)c2ccccc2o1	0	-32	5	52*
C/C(=N\Nc1nnc2c3ccccc3n(C)c2n1)c1ccc(C)o1	1	-17	-13	70*
CCCn1nc(C(=O)OCC(=O)c2c(N)n(C)c(=O)n(C)c2=O)c2ccccc2c1=O	0	-19	2	61*
COC(=O)c1cccc(NC(=O)c2cc3ccccc3o2)c1	0	-28	6	-7
SMILES	GRK2 inh	Neddylation inh	HDAC3 inhib	H9c2 protect
COc1ccc(/C=C(\NC(=O)c2ccco2)C(=O)NCc2ccco2)cc1	0	-16	2	-1
O=C(Cc1ccccc1)n1nc(-c2ccco2)nc1SCc1ccccc1	0	6	6	-1
c1cncc(-c2nnc(-c3cccs3)o2)c1	1	52*	-48	-1
O=c1cc2oc3cc(O)c(O)cc3c(-c3ccccc3O)c-2cc1O	/	-10	/	0
CC(=O)NS(=O)(=O)c1ccc(NC(=O)CCC(=O)Oc2ccc(C)cc2)cc1	0	-3	-9	-6
COC(=O)C1CCN(S(=O)(=O)CCNC(=O)c2ccc3c(c2)OCO3)CC1	0	6	-1	3
CCOC(=O)C1CCN(c2cc3c(cc2NC(=O)c2ccccc2Cl)n(C)c(=O)n3C)CC1	0	/	1	56*
Cc1ccc(C(OCC(O)CN2CCCCC2CO)c2ccccc2)cc1 (stereo not drawn)	0	3	-3	4
COc1ccc2cc3c(N)nn(C(=O)c4ccccc4[N+](=O)[O-])c3nc2c1	5	-10	-4	20
Brc1ccc(CSc2ccc3nnc(-c4cccnc4)n3n2)cc1	1	-50	-1	68*
CC(C)CN1C(=O)c2ccc(NC(=O)c3ccco3)cc2C1=O	0	30	-1	-3
CC(=O)c1cccc(Nc2nc(-c3sc(N)nc3C)cs2)c1	1	-7	7	70*
Cc1cc(C)cc(OCC(=O)Nc2cccc(-c3nnc(-c4ccco4)o3)c2)c1	0	15	0	54*
c1cc2c(c(CC3CO3)c1CC1CO1)OCCOCCOCCOCCO2 (stereo not drawn)	/	-2	/	5
CC(OC(=O)Cc1c[nH]c2ccccc12)C(=O)c1ccccc1 (stereo not drawn)	2	-28	11	0
CC(OC(=O)Cn1cnc2c1c(=O)n(C)c(=O)n2C)C(=O)c1ccccc1 (stereo not drawn)	1	15	0	-2
Cc1ccccc1NC(=O)c1cc(-c2ccco2)nc2ccccc12	/	31	/	1
COc1cc(NS(=O)(=O)c2ccc(Cl)cc2)c(C(=O)O)cc1OC	1	12	0	4
CCC(=O)Nc1cccc(-c2nnc(-c3cccc(NC(=O)CC)c3)o2)c1	0	9	2	85*
COC(=O)c1ccc2nc(C3CCCCC3)c(Cc3ccc(C)cc3)n2c1	/	5	/	-7
CCN(CCO)Cc1csc2cccc(Br)c12	1	3	1	9
CC1(C)O[C@@H]2[C@H](O1)[C@@H](COS(=O)(=O)O)O[C@H]2n1cnc2c(N)ncnc21	3	/	-2	/
COc1cccc(Nc2nc3ccccc3n3cnnc23)c1	1	30	3	86*
c1ccc(-n2cc(CN3CCCC(CN4CCCC4)C3)c(-c3ccc4c(c3)OCO4)n2)cc1 (stereo not drawn)	0	-7	1	8
CC(C)Oc1ccc(S(=O)(=O)N2CCOCC2)cc1NC(=O)Cc1cccs1	0	-2	6	2
C/C(=N\NC(=S)NCc1ccccc1)c1cccc(Br)c1	0	-3	4	-12
